Bioassay records (PubChem)
An excerpt weighted towards active compounds, which were near 19% of everything screened.
IL1B secr inh – inflammasome signaling inhibition, IL-1 beta readout; THP-1 LPS/ATP IL-1B secretion, AlphaLISA, 16 h; stronger effect = lower value; activity change, % at 57.5 µM; 4.7% of 360,000 active; AID 743279; in the data active means activity change below about -50%; inconclusive means mostly about -30% to -49%
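THP-1 cells pretreated 1 hr with compounds (up to 57.5 uM final), then stimulated with LPS (250 ng/mL final) plus ATP (1.25 mM final); secreted IL-1B measured by AlphaLISA after 16 hr, decreased signal indicating inhibition.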
HT1080-NT tox – kills 2HG-producing HT-1080-NT fibrosarcoma cells. Potency, µM (highest dose often 46.1 µM), actives largely listed as cytotoxic. AID 686970. HT-1080-NT fibrosarcoma viability, CellTiter-Glo ATP luminescence, 48 h. 1.6% of 360,000 active;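 further: NT is the 2HG producing partner of a matched IDH1 knockdown line; nearly all actives have a fitted effect of over 55% in size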
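Read-out is CellTiter-Glo luminescence after 10 minutes at room temperature, following 48 hours' compound treatment of HT-1080-NT cells (750 cells/well, RPMI, 5% FBS, 37 degrees C).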
DT40 TDP1 no CPT – qHTS for Inhibitors of human tyrosyl-DNA phosphodiesterase 1 (TDP1): qHTS in cells in absence of CPT | DT40 Tdp1-/- hTDP1 cells, no CPT, ATP luminescence, 48 h | Potency, µM (top dose mostly 46.2 µM), usual class: inhibitors | 15% of 420,000 active | AID 686978, 2013; further: nearly all actives have a fitted effect of over 55% in size
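Luminescent ATP content (CellTiter-Glo) served as the growth readout. Knockout chicken DT40 cells expressing human TDP1 were exposed to compounds without camptothecin for a minimum 48 hr at 37 °C.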
TDP1 cell CPT – DT40-hTDP1 cell growth loss with CPT; chicken DT40 Tdp1-/-;hTDP1 cells + 20 nM CPT, ATP luminescence, 48 h; AID 686979; Potency, µM (titrated, usually from 46.2 µM), most hits filed as inhibitors; 12% of 420,000 active; further: nearly all actives have a fitted effect of over 55% in size
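Chicken DT40 Tdp1-/- cells stably complemented with human TDP1 were seeded at 400 cells/well in medium containing 20 nM camptothecin, exposed to pin-transferred compounds, and grown at 37 °C for at least 48 hr. Viability was read as ATP luminescence.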
HT1080 IDH1KD tx – toxicity to HT-1080 IDH1 knockdown cells (counter line). Potency, µM (top dose mostly 46.1 µM), hits mostly cytotoxic. HT-1080 IDH1 knockdown viability, ATP luminescence, 48 h. 2% of 360,000 active
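HT-1080-IDH1KD cells (IDH1 knocked down), 750/well in RPMI with 5% FBS, treated with compound 48 h at 37 degrees C. Viability by CellTiter-Glo luminescence, normalised to DMSO and no-cell wells; concentration-response curves classed.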
Of the large screens only hits and unclear results are named; the others gave an inactive call. Unless noted, the call rests on the fitted dose curve; in most records, active means well fitted curve in the direction sought with a large enough effect; inconclusive means small, poorly fitted or top-dose-only effect, or another doubt; inactive means no such curve, though single readings can be large; an effect the other way counts as inactive or inconclusive.

COc1cc(=O)n2c(c1C(=O)N(C)Cc1nonc1C)CCN(Cc1ccc(C)cc1C)CC2	DT40 TDP1 no CPT inconclusive (no result: IL1B secr inh, HT1080-NT tox, HT1080 IDH1KD tx)
Cc1cc(C(=O)Nc2ccccc2C)n(-c2ccccc2)n1	DT40 TDP1 no CPT inconclusive
Cc1ccc(C(=O)Nc2cccc(C(F)(F)F)c2)cc1Nc1ccccn1	DT40 TDP1 no CPT 16µM, TDP1 cell CPT 21µM
Cc1ccc(OCc2cc(C(=O)N(C)Cc3nccn3C)no2)cc1C	none
Cc1cccc2c(C(=O)N3CCCCC3)cc(-c3ccccc3)nc12	DT40 TDP1 no CPT inconclusive, TDP1 cell CPT inconclusive
CCn1c(C(=O)N2CCC(C(=O)NCCCSC3CCCCC3)CC2)cc2sccc21	DT40 TDP1 no CPT 18.4µM, TDP1 cell CPT inconclusive
COc1ccc(NC(=O)C(OC(=O)c2cnccn2)c2ccccc2)cc1Cl (stereo not given)	none
CN(C)C(=O)c1ccc(NC(=O)c2ccc(-c3ccc(Cl)cc3)o2)cc1	DT40 TDP1 no CPT 16µM, TDP1 cell CPT 23µM
O=C(/C=C/c1c(Cl)cccc1Cl)n1cccn1	IL1B secr inh -52.2, HT1080-NT tox inconclusive, DT40 TDP1 no CPT 16.4µM, TDP1 cell CPT inconclusive, HT1080 IDH1KD tx inconclusive
CN(C)c1nc(N)nc(CSc2nnnn2-c2ccc(C(=O)O)cc2)n1	none
Nc1nonc1C(=O)NCCNCc1ccccc1OCc1ccc(F)cc1	HT1080-NT tox inconclusive, DT40 TDP1 no CPT 16.4µM, TDP1 cell CPT 23.1µM, HT1080 IDH1KD tx inconclusive
CCCCc1cc(=O)oc2cc(OC3CCCCC3=O)ccc12 (stereo not given)	DT40 TDP1 no CPT inconclusive
COc1ccccc1N1CCN(C(=O)CSc2nc(N)cc(=O)[nH]2)CC1	TDP1 cell CPT inconclusive
COc1ccc(NC(=O)c2ccc(-c3ccc(F)cc3)o2)cc1OC	DT40 TDP1 no CPT 16µM, TDP1 cell CPT 21µM
CN(C)CCCN(CCCNC(=O)/C=N/O)Cc1ccccc1	none
CCc1ccc(NC(=O)CC2C(=O)N(c3cccc(C)c3)C(=O)N2Cc2ccco2)cc1 (stereo not given)	DT40 TDP1 no CPT 25.9µM, TDP1 cell CPT 16.4µM (no result: IL1B secr inh, HT1080-NT tox, HT1080 IDH1KD tx)
CCC(=O)Nc1nnc(S(=O)(=O)N2c3ccccc3CC2C)s1 (stereo not given)	none
CC(Sc1nc(N)cc(=O)[nH]1)C(=O)NCC(=O)Nc1ccc(F)c(F)c1F (stereo not given)	none
CCCn1c(C2CC(=O)N(c3ccc(C)cc3)C2)nc2ccccc21 (stereo not given)	none
COc1ccccc1N(CC(=O)N1CCOCC1)S(C)(=O)=O	none
CC(=O)Nc1ccc(S(=O)(=O)N(Cc2ccco2)Cc2cc3ccccc3[nH]c2=O)cc1	DT40 TDP1 no CPT inconclusive, TDP1 cell CPT inconclusive
Cc1ccc(N2C(=O)c3oc4ccccc4c(=O)c3C2c2cccc(O)c2)nc1 (stereo not given)	DT40 TDP1 no CPT inconclusive, TDP1 cell CPT 21µM
O=C1CC2(CCN(C(=O)c3ccc(Br)cc3)CC2)Oc2ccccc21	IL1B secr inh -51, DT40 TDP1 no CPT 18µM, TDP1 cell CPT inconclusive
COc1ccc(-c2cc(C(=O)Nc3c(C(=O)c4ccc(Cl)cc4)oc4ccccc34)no2)cc1	none (no result: IL1B secr inh, HT1080-NT tox, HT1080 IDH1KD tx)
O=C(CN(C(=O)CCC(=O)Nc1ccccn1)c1ccc2c(c1)OCO2)NCc1ccc(F)cc1	none
COC(=O)C1=C(C(=O)OC)[C@@H]2N(Cc3ccccc3)c3ccccc3[C@@]23C[C@@H](C(=O)OC)N(C(=O)c2cc(C)oc2C)C3=N1	DT40 TDP1 no CPT 18.4µM, TDP1 cell CPT 23.1µM
Oc1c(N=NC(=S)Nc2ccccc2F)c2ccccc2n1Cc1ccc(Cl)cc1	DT40 TDP1 no CPT 5.8µM, TDP1 cell CPT 4.61µM
